Bioassay records deposited in PubChem BioAssay by National Center for Advancing Translational Sciences (NCATS).
GLS inhibitor – qHTS for Inhibitors of Glutaminase (GLS). GLS enzymatic activity, qHTS titration. Glutaminase kidney isoform, mitochondrial (Homo sapiens), O94925. Potency, µM (series often up to 45.5 µM), for inactives: at the top dose activity change, negative = inhibition, actives largely listed as inhibitors. actives 0.21% (n = 410,000); further: on the % scale 0 is the no-effect control and ±100 the full control effect
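hKGA in 45 mM KH2PO4 (pH 8.2), 0.02% Tween-20 with compound, then 1mM L-Glutamine (stock as added) plus glutamate oxidase/HRP/Amplex red coupling mix. Fluorescence read initially and after 30 min at RT; signal change reflects glutamate formation.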
KAT2A inh – qHTS Assay for Inhibitors of GCN5L2. actives 0.21% (n = 390,000). Histone acetyltransferase KAT2A (Homo sapiens), Q92830. GCN5L2 HAT assay, ThioGlo1 CoA-SH fluorescence. AID 504327, 2011. Potency, µM (highest dose often 58.9 µM), for the others: top-dose activity change, negative = inhibition, hits mostly inhibitors; further: on the % scale 0 is the no-effect control and ±100 the full control effect
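Free CoA generated was detected with ThioGlo1 (50uM) fluorescence at Ex340nm/Em540nm, read immediately and after 20 min at room temperature. Enzyme, 20 nM in HEPES pH 7.5 buffer, saw compounds 15 min before adding 75uM H3(1-25) peptide and 70uM acetyl-CoA.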
PLK1 PBD inh – qHTS for Inhibitors of PLK1-PDB (polo-like kinase 1 - polo-box domain): Primary Screen; Serine/threonine-protein kinase PLK1 (Homo sapiens), P53350; Plk1 PBD binding of FITC phosphopeptide, fluorescence polarization; Potency, µM, without a hit: max response, negative = inhibition, usual class: inhibitors; actives 2.8% (n = 360,000); further: series mostly up to about 57 µM; on the % scale 0 is the no-effect control and ±100 the full control effect; nearly all actives have a fitted effect of over 65% in size
Mito fusion act – qHTS Assay for Small Molecule Inhibitors of Mitochondrial Division or Activators of Mitochondrial Fusion | S. cerevisiae fusion-defective mutant growth rescue, CellTiterGlo 48 h | AID 485298, 2010 | actives 0.23% (n = 320,000) | Potency, µM (series often up to 46.1 µM), for inactives: at the top dose growth rescue (activation), hits mostly activators; further: % of control where 0% means no effect; nearly all actives have a fitted effect of over 45% in size
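Luminescent cell viability in 1536-well qHTS format served as the measure of rescued growth in ts fusion-mutant S. cerevisiae cultured on non-fermentable YPEG for 48 hours at 37C.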
VDR inh – Inhibitors of the vitamin D receptor (VDR): qHTS | Vitamin D3 receptor (Homo sapiens), P11473 | VDR-SRC2-3 peptide fluorescence polarization, 2 h | Potency, µM, for the others: max response, negative = inhibition, usual class: inhibitors | actives 0.93% (n = 400,000); further: on the % scale 0 is the no-effect control and ±100 the full control effect
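VDR–SRC2-3 interaction, FP format. Cmpds 23 nl via pintool, brief spin, 2 h ambient incubation.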
PKM2 activator – qHTS Assay for Activators of Human Muscle isoform 2 Pyruvate Kinase. Pyruvate kinase PKM (Homo sapiens), P14618. purified PKM2, Kinase-Glo ATP luminescence, activation; response scale: 0% is enzyme alone, no compound. Potency, µM (titrated, usually from 57.5 µM), inactives show at the highest dose activation, hits mostly activators. actives 0.34% (n = 260,000); further: on the % scale 0 is the no-effect control and ±100 the full control effect; nearly all actives have a fitted effect of over 55% in size
Target sequence (P14618 whole entry, looked up, canonical isoform): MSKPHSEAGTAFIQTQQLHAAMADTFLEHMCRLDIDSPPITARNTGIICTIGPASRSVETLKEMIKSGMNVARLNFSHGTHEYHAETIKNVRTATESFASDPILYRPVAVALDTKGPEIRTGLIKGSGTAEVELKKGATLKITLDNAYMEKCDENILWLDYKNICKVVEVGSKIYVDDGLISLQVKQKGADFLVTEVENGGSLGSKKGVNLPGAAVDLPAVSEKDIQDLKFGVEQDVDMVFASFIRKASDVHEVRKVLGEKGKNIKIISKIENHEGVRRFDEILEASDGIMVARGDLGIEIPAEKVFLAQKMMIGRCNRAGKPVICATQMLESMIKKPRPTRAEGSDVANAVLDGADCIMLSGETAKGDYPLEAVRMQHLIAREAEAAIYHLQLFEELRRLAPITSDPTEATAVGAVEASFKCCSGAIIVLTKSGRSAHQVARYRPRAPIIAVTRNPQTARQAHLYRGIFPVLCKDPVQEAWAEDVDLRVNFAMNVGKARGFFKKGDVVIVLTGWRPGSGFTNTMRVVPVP
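Purified hPK-M2 (>95%) run at intermediate activity with 0.1 mM ADP and 0.5 mM PEP in 50 mM imidazole pH 7.2, KCl, MgCl2; 1 h room temperature. ATP formed read by Kinase-Glo luminescence; normalized to uninhibited and no-enzyme controls.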
Starred values were filed as active, the others as inactive; ? = inconclusive; / = no result shown; [ ] = another dose, or the depositor's remark. A selection: hits, their analogues and other compounds. The true share with any hit is near 3.4%. The call rests on the fitted dose curve; in most records, active means well fitted curve in the direction sought with a large enough effect; inconclusive means small, poorly fitted or top-dose-only effect, or another doubt; inactive means no such curve, though single readings can be large; an effect the other way counts as inactive or inconclusive. Potency means the concentration at half of the fitted maximal effect.

SMILES | GLS inhibitor | KAT2A inh | PLK1 PBD inh | Mito fusion act | VDR inh | PKM2 activator
O=C(O)c1cc(-c2ccco2)nn1-c1ccc(Cl)cc1 | 141.5% | 20µM* | ? | 3.7% | ? | -19.8%
CCOc1ccc(C(=O)NCCc2sc3nc(-c4ccc(Cl)cc4)nn3c2C)cc1OCC | -4.5% | -2.6% | / | / | 7.3% | /
Cc1ccc(NS(=O)(=O)c2cccc(C(=O)Nc3cccnc3)c2)c(C)c1 | 15.0% | -2.1% | -13.7% | / | 7.1% | /
CCOC(=O)c1c(C)[nH]c(C2=NNC(=NC3CC3)SC2)c1C | 12.6% | -18.0% | 29.9µM* | -2.6% | 8.91µM* | -5.5%
CC1=C(C(N)=O)C(c2cccs2)NC(=S)N1 (stereo unspecified) | 2.3% | -8.0% | 26.7µM* | 4.5% | ? | 10.9%
CCCc1c(C(=O)N/N=C(\CC)c2ccccc2)nnn1-c1nonc1N | -0.4% | / | -4.3% | / | / | /
Cc1ccc(S(=O)(=O)N2[C@@H](c3ccc(C(C)(C)C)cc3)C(C(=O)O)=CC[C@H]2c2cccc(Cl)c2)cc1 | -13.0% | ? | 21.2µM* | / | ? | /
CCN(CC)C1=CC(=O)OC12CCCCC2 | -0.1% | 20µM* | 10.6µM* | -2.4% | 0.8% | -16.1%
CN1C(=O)NC(c2ccc(O)cc2)C2=C1CN(c1ccccc1)C2=O (stereo unspecified) | -7.8% | 0.0% | 23.8µM* | -0.8% | ? | -0.6%
Cc1ccc(C2CC(c3ccc(F)cc3)Nc3nc(N)nn32)cc1 (stereo unspecified) | 18.5% | -1.5% | 26.7µM* | -4.3% | -18.8% | -5.7%
Cc1ccc(OCCN(C)C(=O)C2CCC(=O)N(CCCN3CCOCC3)C2)cc1 (stereo unspecified) | 8.8% | 17.0% | -20.6% | 1.4% | 3.5% | 0.2%
CC1CCC(=C(C#N)c2nc(-c3cc4ccccc4oc3=O)cs2)CC1 (stereo unspecified) | 6.3% | -12.3% | 26.7µM* | 25.5% | -19.9% | 1.2%
COCCNC(=O)Cn1cc(C(=S)N2CCOCC2)c2ccccc21 | -9.7% | 9.1% | 29.9µM* | 6.2% | -9.1% | -0.7%
CC(=O)N(C)c1ccc(NC(=O)c2ccc([N+](=O)[O-])cc2Cl)cc1 | 16.4% | -2.1% | -3.2% | 12.0% | -2.7% | 5.7%
CCOC(=O)C1Nc2ccc(OC(F)(F)F)cc2C2C=CCC12 (stereo unspecified) | 6.5% | / | ? | / | ? | /
Cc1nc(CS(=O)(=O)c2ccccc2)cc(N2CCOCC2)n1 | ? | -11.2% | 2.99µM* | 0.2% | -25.7% | -5.0%
C=Cc1c(C)c2cc3nc(cc4[nH]c(cc5nc(cc1[nH]2)C(C)=C5CCC(=O)O)c(CCC(=O)OC)c4C)[C@@]1(C)C3=CC=C(C(=O)OC)[C@H]1C(=O)OC (tested in a mixture with another compound) | ? | 3.8%[21.4 µM] | / | / | 1.12µM* | /
Cc1cc(C(=O)COC(=O)C(C)NC(N)=O)c(C)n1Cc1ccco1 (stereo unspecified) | -19.7% | -5.8% | -14.5% | 0.0% | -1.5% | 1.8%
CC1=NN(c2ccc(C)cc2)C(=O)/C1=C/c1ccc(-c2cc([N+](=O)[O-])ccc2O)o1 | -11.2% | -17.4% | ? | -5.0% | -6.1% | -17.3%
Cc1nc(SCc2cccc(C(=O)O)c2)nc2c1CCCC2 | 17.5% | 4.2% | 26.7µM* | 11.9% | -4.7% | 0.0%
O=C1NC2(CCCCC2)C(=O)N1/N=C/c1ccccc1Br | -1.4% | -0.1% | -3.9% | -5.2% | -12.1% | -6.0%
COc1ccccc1Cc1c(-c2ccc(C#N)cc2)nc2c3ccccc3ccn12 | -23.5% | / | -2.7% | / | / | /
COc1ccc(NC(=O)CCS(=O)(=O)c2ccc3nc(C)sc3c2)cc1OC | 3.3% | -7.9% | -6.5% | -0.7% | 16.2% | 3.1%
O=C(CNC(=O)c1ccccc1)NCC(=O)OCC(=O)c1cccc2ccccc12 | / | / | / | / | -15.5% | /
CCOC(=O)N/N=C/c1ccc(N2CCOCC2)s1 | 25.3% | -4.0% | -11.8% | -5.1% | 0.0% | -5.9%
SMILES | GLS inhibitor | KAT2A inh | PLK1 PBD inh | Mito fusion act | VDR inh | PKM2 activator
CC(C)n1ncc2c(C(=O)O)cc(C3CC3)nc21 | 3.2% | -5.0% | 29.9µM* | 0.6% | ? | 1.3%
COc1ccc(Cc2nnc(NC(=O)Nc3ccc(F)cc3)s2)cc1OC | -9.9% | -5.8% | 18.9µM* | 10.1% | ? | /
Fc1ccc(CNCCC(Cc2ccccc2)c2ccco2)cc1 (stereo unspecified) | 8.8% | 0.5% | -11.1% | 2.7% | 12.9% | 3.7%
CC1C(=O)CCC1(C(=O)O)c1ccccc1 (stereo unspecified) | 58.7% | -5.5% | 23.8µM* | 0.2% | -6.7% | -10.6%
CCN(CC)CCOCCOC(=O)C(CC)(CC)c1ccccc1 (tested in a mixture with another compound) | 3.9% | -5.3% | / | / | -0.4% | /
COc1ccc(Br)cc1Cn1nnc(C(=O)Nc2ccc3c(c2)OCCO3)c1N | -8.6% | -15.3% | -6.4% | 10µM* | 7.8% | /
CCc1ccc([C@@H]2CC=C(C(=O)O)[C@H](c3cccc(Cl)c3)N2S(=O)(=O)c2ccc(C)cc2)cc1 | 69.4% | ? | 21.2µM* | 22.8% | -26.4% | /
CCc1nc2c(OCc3ccc(C(F)(F)F)cc3)cccn2c1N(C)C(=O)c1ccco1 | -6.1% | / | -5.7% | / | / | /
CCOC(=O)c1cnc2ccc(OC)cc2c1Nc1ccc(N2CCN(C)CC2)cc1 | 12.6µM* | -2.8% | 6.7µM* | -7.3% | -4.3% | /
O=C(NCCOc1ccccc1)C1Nc2ccc(C(F)(F)F)cc2C2c3ccccc3CC12 (stereo unspecified) | -1.7% | / | -10.6% | / | -22.5% | /
CCN(CC)c1ccc(N=Nc2ccc(S(=O)(=O)N(C)C)cc2)c(S(=O)(=O)NCC[n+]2ccccc2)c1 | -6.6% | / | / | / | / | /
CCc1cc2c(SCC(=O)c3ccc(C)cc3)ncnc2s1 | -15.3% | -0.3% | 29.9µM* | 1.1% | 7.8% | 11.2%
O=C(NCc1ccc(F)cc1)c1cccc2c1C(=O)N(Cc1cccnc1)C2 | -0.3% | -6.8% | 26.7µM* | -2.1% | -4.2% | 4.5%
COCCN(Cc1cn(C)nc1-c1ccccc1F)C(C)C | 2.4% | -4.1% | -4.8% | 5.62µM* | -7.5% | 0.7%
CCOc1ccc(NC(=O)CN2C(=O)C3CCCN3C2=O)cc1 (stereo unspecified) | 7.0% | -5.6% | 23.8µM* | -4.8% | -28.7% | -6.1%
O=[N+]([O-])c1cc(Cl)ccc1N1CCOCC1 | -12.5% | 1.0% | -14.2% | -1.4% | -0.7% | -2.1%
